{"source": "PubChem BioAssay AID485317", "about": "(Broad Institute, 2010)", "note": "About 11,000 (3.8%) of roughly 290,000 compounds were called active. Only a selection was taken, and actives are over-represented in it overall. Unmarked numbers belong to inactive results.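 The calls were made as follows: active = mean replicate inhibition above about 79%, with every replicate also reaching it (limit read from the data); inconclusive = only one of the two criteria met; inactive = mean below limit and not every replicate reaching it.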", "data": [{"biological_target": "FAD-linked sulfhydryl oxidase ALR (Homo sapiens) (UniProt P55789)", "sequence (P55789 whole entry, looked up)": "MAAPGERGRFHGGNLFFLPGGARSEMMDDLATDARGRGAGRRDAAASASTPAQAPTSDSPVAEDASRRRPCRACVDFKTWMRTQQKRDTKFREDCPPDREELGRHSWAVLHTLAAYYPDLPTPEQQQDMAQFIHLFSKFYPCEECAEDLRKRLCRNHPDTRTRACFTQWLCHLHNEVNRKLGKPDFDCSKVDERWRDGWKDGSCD", "experiment": "inhibitors of human ALR sulfhydryl oxidase, primary screen, biochemical, H2O2 detection, HRP-luminol luminescence, single point (AID 485317)", "settings": "purified ALR, DTT oxidation, stronger effect = higher value, concentration not given here", "values": [{"smiles": "CCOc1ccccc1Oc1cn[nH]c1-c1ccc(OC)cc1O", "inhibition": "59.2%"}, {"smiles": "Cc1cccc(NS(=O)(=O)c2ccc(C)c(C(=O)NCC(c3ccccc3)N(C)C)c2)c1", "note": "(centres undefined)", "inhibition": "-16.5%"}, {"smiles": "Cc1cc(C(=O)CC#N)c(C)n1-c1c(C)n(C)n(-c2ccccc2)c1=O", "inhibition": "14.7%"}, {"smiles": "COc1ccc(Cl)cc1NC(=O)COC(=O)c1ccc(Br)o1", "inhibition": "3.97%"}, {"smiles": "Cc1c(C(C)CCCO)oc(=O)c2c1Oc1c(C)c(C(C)C[C@@H](C)O)oc(=O)c1C2", "note": "(some centres undefined)", "inhibition": "-3.12%"}, {"smiles": "CC(=NCc1ccco1)c1c(C(F)(F)F)[nH]n(-c2nc3ccccc3s2)c1=O", "inhibition": "92.1% (active)"}, {"smiles": "Cc1nc2nc(SCC(=O)Nc3cccc(F)c3)[nH]c2cc1Br", "inhibition": "-13.2%"}, {"smiles": "CSc1nc(C)cc(SC(C(C)=O)C(=O)Nc2ccccc2)n1", "note": "(centres undefined)", "inhibition": "92.7% (active)"}, {"smiles": "Cc1onc(-c2ccccc2)c1C(=O)NNC(=S)NC(=O)c1ccc(F)cc1", "inhibition": "93.4% (active)"}, {"smiles": "COC(=O)/C=C\\C(=O)Nc1cccc([N+](=O)[O-])c1", "inhibition": "97.8% (active)"}, {"smiles": "CSCC(NS(=O)(=O)c1ccc(C)cc1)C(=O)O", "note": "(centres undefined)", "inhibition": "19.4%"}, {"smiles": "N#CC1(NC(=O)COC(=O)Cc2n[nH]c(=O)c3ccccc23)CCCCC1", "inhibition": "-18.6%"}, {"smiles": "Cc1cc(NC(=O)C(C)SCC(=O)Nc2ccccc2N2CCCCC2)no1", "note": "(centres undefined)", "inhibition": "2.47%"}, {"smiles": "N#Cc1c(-c2ccccc2)nc(SCc2cccc(C(F)(F)F)c2)[nH]c1=O", "inhibition": "86.8% (active)"}, {"smiles": "COc1ccc(OC)c(S(=O)(=O)N2CCCC(C(=O)N3CCC(C(N)=O)CC3)C2)c1", "note": "(centres undefined)", "inhibition": "-3%"}, {"smiles": "CSc1nsc(SCC(=O)Nc2cc(C(=O)O)ccc2C)n1", "inhibition": "8.91%"}, {"smiles": "O=C(Cc1ccccc1)Nc1ccc(NC(=O)c2cccnc2)cc1", "inhibition": "-3.14%"}, {"smiles": "CCOC(=O)c1cc(NC(=O)c2cccnc2)ccn1", "inhibition": "-12.6%"}, {"smiles": "COCCNC(=O)CN1C(=O)CSc2ncccc21", "inhibition": "95.3% (active)"}, {"smiles": "CO[C@@H]1[C@@H](OC(N)=O)[C@@H](O)C(Oc2ccc3c(O)c(NC(=O)c4ccc(O)c(CC=C(C)C)c4)c(=O)oc3c2C)OC1(C)C", "note": "(some centres undefined)", "inhibition": "1.83%"}, {"smiles": "O=C1C=C(c2cccc(Br)c2)C[C@@H](c2ccc(F)cc2)C1", "inhibition": "-0.0525%"}, {"smiles": "CN(C)c1ccc(-n2cccc2/C=N/n2cnnc2)cc1", "inhibition": "98.6% (active)"}, {"smiles": "CC1CCc2[nH]c3ccc(C(=O)N(C)CC(=O)Nc4cccc(F)c4)cc3c2C1", "note": "(centres undefined)", "inhibition": "2.5%"}, {"smiles": "CCN(CC(=O)NC(C)C)C(=O)c1cc(S(=O)(=O)N2CCCCC2)ccc1N1CCCCC1", "inhibition": "-1.75%"}, {"smiles": "Cc1cc(SCc2c(F)cccc2Cl)nc(=O)[nH]1", "inhibition": "35.2%"}, {"smiles": "Cc1ccc(C2(C)NC(=O)N(CC(=O)N3CC(=O)Nc4ccccc43)C2=O)cc1", "note": "(centres undefined)", "inhibition": "0.292%"}, {"smiles": "CCn1c(SCC(=O)Nc2nccs2)nnc1-c1ccco1", "inhibition": "-4.02%"}, {"smiles": "COc1ccc(CNC(=O)COC(=O)C(CCSC)N2C(=O)c3ccccc3C2=O)cc1", "note": "(centres undefined)", "inhibition": "-2.44%"}, {"smiles": "COc1ccc(C(=O)N2CCN(c3ccc(C(C)=O)cc3F)CC2)cc1S(=O)(=O)NC1CC1", "inhibition": "2.33%"}, {"smiles": "Oc1ccc(-c2[nH]ncc2-c2nc3ccccc3s2)c(O)c1", "inhibition": "83.3% (active)"}, {"smiles": "CC1(C)CC[C@@]2(C(=O)O)C(C1)C1=CCC3[C@@]4(C)CC[C@H](O)C(C)(C)C4CC[C@@]3(C)[C@]1(C)C[C@H]2O", "note": "(some centres undefined)", "inhibition": "-9.85%"}, {"smiles": "c1ccc(Nc2nc(N3CCOCC3)c3ccccc3n2)cc1", "inhibition": "48.8%"}, {"smiles": "CCOC(=O)Cc1ncccc1C(=O)Nc1ccc(OC)cc1", "inhibition": "10.7%"}, {"smiles": "Cc1cc(-c2n[nH]c(=S)n2/N=C/c2ccco2)n[nH]1", "inhibition": "-0.903%"}, {"smiles": "CCn1c(SCC(=O)Nc2nccs2)nnc1-c1ccncc1", "inhibition": "-12.3%"}, {"smiles": "CCc1nnc(NC(=O)CSc2nc3c(c(=O)n2-c2ccccc2OC)SCC3)s1", "inhibition": "1.36%"}, {"smiles": "S=c1[nH]nc(/C=C/c2ccccc2)o1", "inhibition": "83.4% (active)"}, {"smiles": "COc1cc(/C=C(\\C#N)C(=O)Nc2ccc3ccccc3c2)c([N+](=O)[O-])cc1OC", "inhibition": "-17.7%"}, {"smiles": "COc1ccccc1-c1c(C#N)c(N)nc2c1CCC2", "inhibition": "0.706%"}, {"smiles": "CC(C)(C)C1C/C(=C/c2ccco2)C(=O)/C(=C/c2ccco2)C1", "note": "(centres undefined)", "inhibition": "96.3% (active)"}, {"smiles": "COc1ccc(NC(=O)CN(C)C(=O)c2cc(-c3ccc(C)o3)nc3ccccc23)cc1", "inhibition": "-3.77%"}, {"smiles": "Cc1cccc(N2C(=O)SC(SC(=Nc3ccccc3)Nc3ccccc3)C2=O)c1", "note": "(centres undefined)", "inhibition": "0.802%"}, {"smiles": "CC1O[C@H](OC2C(COC3OC(CO)C(O)[C@H](O)C3O)OC(OC3CC[C@]4(C)C(CC[C@@]5(C)[C@@H]4C=C[C@]46OC[C@@]7(CCC(C)(C)C[C@H]74)C(O)C[C@@]56C)C3(C)C)C(O)C2O)C(O)C(O)C1O", "note": "(some centres undefined)", "inhibition": "-3.57%"}, {"smiles": "CC1CCN(C2=NC(=O)/C(=C/c3cn[nH]c3-c3ccccc3)S2)CC1", "inhibition": "28.2%"}, {"smiles": "COC(=O)c1sc(-c2ccc(C(C)(C)C)cc2)cc1NC(=O)/C=C/C(=O)O", "inhibition": "98.3% (active)"}, {"smiles": "COc1ccc(-c2c(C#Cc3ccccc3)c3ccccc3n2C)cc1", "inhibition": "-4.24%"}, {"smiles": "Cc1ccc(C(=O)OCC(=O)N2CCCCCC2)cc1S(=O)(=O)N1CCOCC1", "inhibition": "-22.6%"}, {"smiles": "CC(=O)NCc1ccc(-c2csc(NC(=O)CCCc3nc4ccccc4c(=O)[nH]3)n2)cc1", "inhibition": "-5.1%"}, {"smiles": "CCCOC(=O)Nc1sc2c(c1C(=O)OCC)CCC2", "inhibition": "46.6%"}, {"smiles": "O=C(NCCc1ccc(Cl)cc1)c1cccc(N2CCCC2=O)c1", "inhibition": "2.63%"}, {"smiles": "CCn1c(CNC(=O)c2ccc(OC)c(OC)c2)nnc1SCC(=O)Nc1ccccc1", "inhibition": "-2.46%"}, {"smiles": "O=C(COC(=O)c1ccc(Br)o1)NC12CC3CC(CC(C3)C1)C2", "inhibition": "-1.81%"}, {"smiles": "CCN(c1ccccc1)S(=O)(=O)c1cccc(C(=O)NCc2ccccc2CN2CCOCC2)c1", "inhibition": "-5.99%"}, {"smiles": "Cc1ccc(Cc2nnc(SCC(=O)Nc3ccccc3C)[nH]c2=O)cc1", "inhibition": "-2.8%"}, {"smiles": "CC(=O)NC12CC3CC(C1)CC(C(=O)N1CCN(C(=O)c4ccco4)CC1)(C3)C2", "inhibition": "-2.95%"}, {"smiles": "COc1ccc(C)cc1NC(=O)CSc1cccc[n+]1[O-]", "inhibition": "-22.2%"}, {"smiles": "Cc1cc(C)cc(NC(=O)C2CCCN2S(=O)(=O)c2cccc3cccnc23)c1", "note": "(centres undefined)", "inhibition": "-0.666%"}, {"smiles": "CCn1c(SCC(=O)Nc2ccc(Br)cc2)nc2sc3c(c2c1=O)CCN(C)C3", "inhibition": "99% (active)"}, {"smiles": "CCOc1ccc(C(=O)NCC(=O)N2CCCCCCC2)cc1OCC", "inhibition": "-5.97%"}]}]}
